Assay results taken from PubChem BioAssay (NCI).
About 79,000 compounds went through this panel and 15% of them were active in at least one assay; those are over-represented in the sample as a whole. Unmarked numbers belong to inactive results. Calls of active or inactive are those of the source. Rule as the data show it: active = growth inhibition above about 70%; inactive = the rest.

Legend:
[1] = NCI Yeast Anticancer Drug Screen. Data for the rad52 strain (AID 147);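 also: 0% = growth of vehicle-treated control cultures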; details: S. cerevisiae rad52 mutant growth inhibition, stronger effect = higher value
How it was run: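 Yeast strain carrying a DNA damage repair alteration was exposed to test compounds. Growth inhibition was measured relative to vehicle-treated controls.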

[2] = NCI Yeast Anticancer Drug Screen. Data for the wt1 strain (AID 149);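 also: 0% = growth of vehicle-treated wt1 cultures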; details: S. cerevisiae wt1 strain (SPY 50644) growth inhibition, stronger effect = higher value
How it was run: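 Compounds are added to wt1 yeast cultures. Growth is then measured. Inhibition is expressed relative to vehicle-treated controls.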

[3] = NCI Yeast Anticancer Drug Screen. Data for the rad50EPP+ strain (AID 151);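 also: 0% = growth of vehicle-treated control cultures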; details: S. cerevisiae rad50 mutant strain, stronger effect = higher value
How it was run: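 Yeast strain carrying rad50 alteration (rad50EPP+) exposed to compounds; growth inhibition measured relative to vehicle-treated controls.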

[4] = NCI Yeast Anticancer Drug Screen. Data for the rad50 strain (AID 155);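 also: 0% = growth of vehicle-only cultures of the same strain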; details: S. cerevisiae rad50 strain growth inhibition, stronger effect = higher value
How it was run: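 Inhibition values express reduced yeast growth in compound-treated cultures relative to vehicle-treated controls.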

[5] = NCI Yeast Anticancer Drug Screen. Data for the mec2-1 strain (AID 157); details: S. cerevisiae mec2-1 strain, stronger effect = higher value
How it was run: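 mec2-1 yeast strain, carrying an alteration in DNA damage repair or cell cycle control, was exposed to compounds; growth inhibition was measured relative to vehicle-treated controls.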

[6] = NCI Yeast Anticancer Drug Screen. Data for the rad14 strain (AID 159);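 also: 0% = growth of vehicle-treated control cultures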; details: S. cerevisiae rad14 strain growth inhibition, stronger effect = higher value
How it was run: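 A mutant yeast strain defective in DNA damage repair is treated with compound; inhibition of its growth is scored against untreated, vehicle-exposed cultures.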

[7] = NCI Yeast Anticancer Drug Screen. Data for the sgs1 mgt1 strain (AID 161);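 also: 0% = growth of cultures given vehicle only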; details: S. cerevisiae sgs1 mgt1 strain, stronger effect = higher value
How it was run: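 Compounds are added to genetically altered yeast, and growth is compared with cultures given vehicle alone to give percent inhibition.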

[8] = NCI Yeast Anticancer Drug Screen. Data for the CLN2oe strain (AID 163);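 also: 0% = growth of vehicle-only control cultures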; details: S. cerevisiae CLN2oe strain, stronger effect = higher value
How it was run: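 Yeast cells carrying a defined cell-cycle control alteration were exposed to test compounds. Growth inhibition was scored against vehicle-treated control cultures.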

[9] = NCI Yeast Anticancer Drug Screen. Data for the cln2 rad14 strain (AID 165);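 also: 0% = growth equal to vehicle treated cultures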; details: S. cerevisiae cln2 rad14 strain, stronger effect = higher value
How it was run: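 Yeast carrying cln2 and rad14 alterations (cell cycle control and DNA damage repair) were exposed to compounds. Growth inhibition was measured against vehicle-treated controls.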

[10] = NCI Yeast Anticancer Drug Screen. Data for the bub3 strain (AID 167); details: S. cerevisiae bub3 mutant strain, stronger effect = higher value
How it was run: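 Steps: expose the mutant yeast strain to compound; grow alongside vehicle-treated cultures; measure growth; express inhibition against the vehicle cultures.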

[11] = NCI Yeast Anticancer Drug Screen. Data for the wt2 strain (AID 169);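 also: 0% = growth of vehicle-treated yeast cultures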; details: S. cerevisiae wt2 strain growth inhibition, stronger effect = higher value
How it was run: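 Yeast cells were exposed to test compounds, and growth inhibition was measured relative to vehicle-treated controls.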

[12] = NCI Yeast Anticancer Drug Screen. Data for the mlh1 strain (AID 171);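 also: 0% = growth of vehicle-treated control cultures of the same strain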; details: S. cerevisiae mlh1 strain growth inhibition, stronger effect = higher value
How it was run: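 Yeast carrying a defined genetic alteration in DNA damage repair or cell cycle control were exposed to test compounds. Growth inhibition was measured relative to vehicle-treated controls.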

[13] = NCI Yeast Anticancer Drug Screen. Data for the sgs1 strain (AID 173);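 also: 0% = growth of vehicle-only control cultures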; details: S. cerevisiae sgs1 mutant, stronger effect = higher value
How it was run: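 Yeast mutant strains carrying defined defects in DNA damage repair or cell cycle control were exposed to test compounds. Growth inhibition was scored against vehicle-treated controls.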

[14] = NCI Yeast Anticancer Drug Screen. Data for the mlh1 rad18 strain (AID 175); details: S. cerevisiae mlh1 rad18 strain growth inhibition, stronger effect = higher value
How it was run: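 Growth inhibition of the yeast strain was measured after compound exposure and expressed relative to vehicle-treated controls. The strain carries defined defects in DNA damage repair.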

[15] = NCI Yeast Anticancer Drug Screen. Data for the rad18 strain (AID 177); details: S. cerevisiae rad18 mutant growth inhibition, stronger effect = higher value
How it was run: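 Yeast carrying a defined DNA damage repair alteration were exposed to compounds. Growth inhibition was expressed relative to vehicle-treated controls.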

[16] = at 5.0 µM (retest, dose inferred, filed as 0.5)
[17] = at 50.0 µM (retest, dose inferred, filed as 5.0)

For COc1cc2ccc(/C=C\[N+](=O)[O-])cc2cc1OC, the growth inhibition ([1]; at 1.2 µM) was 1%, the growth inhibition ([1]; at 3.7 µM) was 13% and the growth inhibition ([1]; at 11.0 µM) was 70% (active). The growth inhibition ([1]; at 33.0 µM) was 97% (active), the growth inhibition ([1]; at 100.0 µM) was 94% (active) and the growth inhibition ([2]; at 1.2 µM) was -24%. The growth inhibition ([2]; at 3.7 µM) was -25%, the growth inhibition ([2]; at 11.0 µM) was -37% and the growth inhibition ([2]; at 33.0 µM) was 98% (active). The growth inhibition ([2]; at 100.0 µM) was 96% (active), the growth inhibition ([3]; at 1.2 µM) was 18% and the growth inhibition ([3]; at 3.7 µM) was 39%. The growth inhibition ([3]; at 11.0 µM) was 83% (active), the growth inhibition ([3]; at 33.0 µM) was 98% (active) and the growth inhibition ([3]; at 100.0 µM) was 96% (active). The growth inhibition ([4]; at 1.2 µM) was -5%, the growth inhibition ([4]; at 3.7 µM) was 26% and the growth inhibition [4, 16] was 44%. The growth inhibition ([4]; at 11.0 µM) was 51%, the growth inhibition ([4]; at 33.0 µM) was 96% (active) and the growth inhibition [4, 17] was 99% (active). For the same compound, the growth inhibition ([4]; at 50.0 µM) was 91% (active), the growth inhibition ([4]; at 100.0 µM) was 94% (active) and the growth inhibition ([5]; at 1.2 µM) was 10%. For the same compound, the growth inhibition ([5]; at 3.7 µM) was -34%, the growth inhibition [5, 16] was 29% and the growth inhibition ([5]; at 11.0 µM) was 38%. The growth inhibition ([5]; at 33.0 µM) was 97% (active), the growth inhibition [5, 17] was 99% (active) and the growth inhibition ([5]; at 50.0 µM) was 90.5% (active). The growth inhibition ([5]; at 100.0 µM) was 95% (active), the growth inhibition ([6]; at 1.2 µM) was -26% and the growth inhibition ([6]; at 3.7 µM) was -39%. The growth inhibition ([6]; at 11.0 µM) was -18%, the growth inhibition ([6]; at 33.0 µM) was 97% (active) and the growth inhibition ([6]; at 100.0 µM) was 95% (active). For the same compound, the growth inhibition [7, 16] was 11%, the growth inhibition [7, 17] was 85% (active) and the growth inhibition ([7]; at 50.0 µM) was 90.7% (active). For the same compound, the growth inhibition ([8]; at 1.2 µM) was 12%, the growth inhibition ([8]; at 3.7 µM) was 0% and the growth inhibition ([8]; at 11.0 µM) was -4%. The growth inhibition ([8]; at 33.0 µM) was 91% (active), the growth inhibition ([8]; at 100.0 µM) was 95% (active) and the growth inhibition [9, 16] was -14%. The growth inhibition [9, 17] was -25%, the growth inhibition ([9]; at 50.0 µM) was 86.1% (active) and the growth inhibition ([10]; at 1.2 µM) was -30%. The growth inhibition ([10]; at 3.7 µM) was -21%, the growth inhibition [10, 16] was 17% and the growth inhibition ([10]; at 11.0 µM) was -22%. For the same compound, the growth inhibition ([10]; at 33.0 µM) was 85% (active), the growth inhibition [10, 17] was 53% and the growth inhibition ([10]; at 50.0 µM) was 91.9% (active). The growth inhibition ([10]; at 100.0 µM) was 95% (active), the growth inhibition ([11]; at 1.2 µM) was -14% and the growth inhibition ([11]; at 3.7 µM) was 4%. The growth inhibition ([11]; at 11.0 µM) was 22%, the growth inhibition ([11]; at 33.0 µM) was 98% (active) and the growth inhibition ([11]; at 100.0 µM) was 97% (active). For the same compound, the growth inhibition ([12]; at 1.2 µM) was -36%, the growth inhibition ([12]; at 3.7 µM) was -36% and the growth inhibition ([12]; at 11.0 µM) was 19%. The growth inhibition ([12]; at 33.0 µM) was 98% (active), the growth inhibition ([12]; at 100.0 µM) was 97% (active) and the growth inhibition ([13]; at 1.2 µM) was -4%. For the same compound, the growth inhibition ([13]; at 3.7 µM) was 16%, the growth inhibition ([13]; at 11.0 µM) was 47% and the growth inhibition ([13]; at 33.0 µM) was 98% (active). The growth inhibition ([13]; at 100.0 µM) was 97% (active), the growth inhibition [14, 16] was 45% and the growth inhibition [14, 17] was 98% (active). For the same compound, the growth inhibition ([14]; at 50.0 µM) was 92.3% (active), the growth inhibition ([15]; at 1.2 µM) was -17% and the growth inhibition ([15]; at 3.7 µM) was -33%. The growth inhibition ([15]; at 11.0 µM) was 18%, the growth inhibition ([15]; at 33.0 µM) was 97% (active) and the growth inhibition ([15]; at 100.0 µM) was 93% (active).
